Data: PubChem BioAssay
Calls of active or inactive are those of the source. Unless noted, the rule behind the calls is not given here.

Legend:
[1] = compounds binding Alexa647 anti-His antibody – biochemical, small-molecule microarray, 635 nm fluorescence, artefact control for SMM control protein annotation, primary screen (AID 1128); conditions: higher = more signal;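 note: score merges feature fluorescence with signal-to-noise for each printed compound spot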
[2] = system: Human papillomavirus type 1a E7 protein (residues 1-88); assay: HPV1a E7 small-molecule binders, primary screen, biochemical, small-molecule microarray, residues 1-88, 635 nm (AID 1129); conditions: small-molecule microarray binding, fluorescence 635 nm; higher = more signal
[3] = target: Focal adhesion kinase 1 (Homo sapiens) (UniProt Q05397); assay: PTK2 protein binding on printed compound slides – biochemical, small-molecule microarray, 635/667 nm fluorescence, BSA, DTT, primary screen (AID 1130); conditions: 635 nm fluorescence, higher = more signal;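 note: composite of spot emission at 667 nm and signal to noise over triplicate slides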
[4] = system: Fibrinogen (Alexa647-labelled); assay: Alexa647-fibrinogen binding to printed small molecules – biochemical, small-molecule microarray, 635/667 nm fluorescence, artefact control for SMM control-protein annotation, profiling panel (AID 1131); conditions: fibrinogen-A647 binding fluorescence, higher = more signal;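 note: z-score merges 667 nm fluorescence with per-spot signal-to-noise over triplicate slides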
[5] = target: Follistatin (Homo sapiens) (UniProt P19883); assay: FST protein binding to printed compounds – biochemical, small-molecule microarray, 635/667 nm fluorescence, primary screen (AID 1132); conditions: 635 nm fluorescence, higher = more signal
[6] = target: Fibroblast growth factor 2 (Homo sapiens) (UniProt P09038); assay: basic fibroblast growth factor binding to printed compounds – biochemical, small-molecule microarray, 635/667 nm fluorescence, primary screen (AID 1133); conditions: FGF2, fluorescence 635/667, higher = more signal
[7] = JC-1 mitochondrial potential readout, lung cancer cells – cell-based, A549, JC-1 fluorescence, basal, 24 h, 100 nL, profiling panel (AID 1138); conditions: higher = more signal;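 note: A549 lung adenocarcinoma cells under basal conditions with no added stimulus; test concentration not given here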
Lefty1 = Lefty1 protein binding to printed compounds – biochemical, small-molecule microarray, 635/667 nm fluorescence, primary screen (AID 1139); conditions: fluorescence 635/667, higher = more signal
[8] = system: wheat germ agglutinin (Triticum aestivum), Alexa647-labelled; assay: Alexa647-WGA lectin binding to printed small molecules – biochemical, small-molecule microarray, 635/667 nm fluorescence, artefact control for SMM control-protein annotation, profiling panel (AID 1140); conditions: WGA-A647 binding, 635 nm fluorescence, higher = more signal;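 note: score merges 667 nm feature emission with signal to noise over triplicate slides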
[9] = target: Luciferin 4-monooxygenase (Photinus pyralis) (UniProt P08659); assay: inhibition of purified Photinus pyralis luciferase – biochemical, luminescence, purified enzyme, 2006 set, primary screen (AID 1141); conditions: purified firefly luciferase, SteadyGlo luminescence, 30 min; higher = more signal, called active from +8 up or from −8 down;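 note: cell-free assay with purified firefly luciferase at 100 ng per well in PBS; test concentration not given here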
[10] = system: Wnt5a (protein binding on small-molecule microarray); assay: small molecules binding Wnt5a protein – biophysical, small-molecule microarray, 635/667 nm fluorescence, primary screen (AID 1142); conditions: 635 nm fluorescence, higher = more signal;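 note: fluorescence read at 667 nm with signal to noise per printed feature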
[11] = ATP-based viability of Huh7 replicon cells – cell-based, CellTiter-Glo luminescence, basal, 48 h, cytotoxicity control for HCV replication inhibitor project, primary screen (AID 1143); conditions: higher = more signal, called active from +8 up or from −8 down;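 note: Huh7 hepatoma cells carrying a hepatitis C replication reporter with no stimulus; test concentration not given here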
[12] = Pseudomonas biofilm growth suppression – PAO1 strain, BacTiter-Glo luminescence, LB-PBS, primary screen (AID 1144); conditions: P. aeruginosa PAO1 biofilm, 12 h, higher = more signal
[13] = basal CRE-LacZ reporter activity in PC12 – cell-based, unstimulated, primary screen (AID 1145); conditions: no forskolin, luminescence, 4.5 h, higher = more signal, called active from +8 up or from −8 down
[14] = forskolin-driven CRE-LacZ activity in PC12 – cell-based, CRE-LacZ reporter, forskolin-stimulated, primary screen (AID 1146); conditions: luminescence, 4.5 h, higher = more signal, called active from +8 up or from −8 down;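 note: PC12 cells with 6xCRE LacZ reporter stimulated by forskolin 10 µM; beta-galactosidase reporter signal reflecting CREB driven transcription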
[15] = target: Streptavidin (Streptomyces avidinii) (UniProt P22629); assay: compounds binding control protein streptavidin – biophysical, small-molecule microarray, 635/667 nm fluorescence, artefact control for SMM compound annotation, primary screen (AID 1147); conditions: higher = more signal;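 note: signal reflects streptavidin binding to arrayed compounds as a control protein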
[16] = probe aInhba binding on compound microarray – biochemical, small-molecule microarray, 635/667 nm fluorescence, primary screen (AID 1148); conditions: higher = more signal;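 note: score merges 667nm spot fluorescence with signal-to-noise for antibody binding to printed compounds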
Torsin-1A (Homo sapiens) [17] = target: Torsin-1A (Homo sapiens) (UniProt O14656); assay: TOR1A wild-type binding on microarray – cell lysate, small-molecule microarray, lysate, 635/667 nm, primary screen (AID 1149); conditions: COS7 hTOR1A-WT lysate, 635 nm fluorescence, higher = more signal
Torsin-1A (Homo sapiens) [18] = target: Torsin-1A (Homo sapiens) (UniProt O14656); assay: torsin A mutant lysate binding on microarrays – cell lysate, small-molecule microarray, COS7 lysate, 635/667 nm fluorescence, primary screen (AID 1150); conditions: COS7 hTOR1A mutant lysate, 635 nm fluorescence, higher = more signal;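 note: score pools 667 nm emission and signal to noise measuring lysate protein binding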
[19] = system: Sonic hedgehog protein (Shh); assay: Sonic hedgehog microarray binding compounds – biochemical, small-molecule microarray, 635/667 nm fluorescence, primary screen (AID 1151); conditions: 635 nm fluorescence, higher = more signal;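 note: Shh protein binding to compounds spotted on small-molecule microarray slides; score combines spot fluorescence intensity with signal-to-noise across triplicate slides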

Fibroblast growth factor 2 (Homo sapiens), sequence (P09038 whole entry, looked up): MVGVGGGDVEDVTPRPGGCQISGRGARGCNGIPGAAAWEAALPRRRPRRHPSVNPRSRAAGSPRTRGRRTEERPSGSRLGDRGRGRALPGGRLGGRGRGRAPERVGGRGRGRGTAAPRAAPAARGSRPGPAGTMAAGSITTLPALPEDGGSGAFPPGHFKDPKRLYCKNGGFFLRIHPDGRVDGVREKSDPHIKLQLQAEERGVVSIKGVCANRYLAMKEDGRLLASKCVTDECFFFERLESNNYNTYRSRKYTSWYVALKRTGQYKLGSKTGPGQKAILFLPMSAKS
Torsin-1A (Homo sapiens), sequence (O14656 whole entry, looked up): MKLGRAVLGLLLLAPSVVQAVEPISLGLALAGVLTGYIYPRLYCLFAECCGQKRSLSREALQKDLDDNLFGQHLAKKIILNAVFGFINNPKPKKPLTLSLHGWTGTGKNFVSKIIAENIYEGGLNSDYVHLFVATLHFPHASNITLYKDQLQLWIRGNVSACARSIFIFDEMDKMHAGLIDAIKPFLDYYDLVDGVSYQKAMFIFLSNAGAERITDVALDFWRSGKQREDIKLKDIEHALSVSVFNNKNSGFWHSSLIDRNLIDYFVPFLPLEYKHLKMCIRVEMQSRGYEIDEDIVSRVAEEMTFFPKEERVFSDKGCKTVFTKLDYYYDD
Streptavidin (Streptomyces avidinii), sequence (P22629 whole entry, looked up): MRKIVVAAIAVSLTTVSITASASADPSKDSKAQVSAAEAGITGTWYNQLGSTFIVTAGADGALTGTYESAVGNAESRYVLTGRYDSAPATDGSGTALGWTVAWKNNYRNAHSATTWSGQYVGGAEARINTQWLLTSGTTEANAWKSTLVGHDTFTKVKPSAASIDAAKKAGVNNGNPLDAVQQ
Follistatin (Homo sapiens), sequence (P19883 whole entry, looked up): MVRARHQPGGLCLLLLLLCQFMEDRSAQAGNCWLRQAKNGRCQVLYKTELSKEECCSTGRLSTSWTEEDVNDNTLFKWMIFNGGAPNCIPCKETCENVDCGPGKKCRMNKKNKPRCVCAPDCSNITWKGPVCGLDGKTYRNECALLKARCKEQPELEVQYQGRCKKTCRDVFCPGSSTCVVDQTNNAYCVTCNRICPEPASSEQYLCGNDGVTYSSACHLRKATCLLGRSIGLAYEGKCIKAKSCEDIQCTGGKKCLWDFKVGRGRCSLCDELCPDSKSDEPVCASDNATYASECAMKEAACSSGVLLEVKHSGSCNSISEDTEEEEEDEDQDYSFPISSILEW
Luciferin 4-monooxygenase (Photinus pyralis), sequence (P08659 whole entry, looked up): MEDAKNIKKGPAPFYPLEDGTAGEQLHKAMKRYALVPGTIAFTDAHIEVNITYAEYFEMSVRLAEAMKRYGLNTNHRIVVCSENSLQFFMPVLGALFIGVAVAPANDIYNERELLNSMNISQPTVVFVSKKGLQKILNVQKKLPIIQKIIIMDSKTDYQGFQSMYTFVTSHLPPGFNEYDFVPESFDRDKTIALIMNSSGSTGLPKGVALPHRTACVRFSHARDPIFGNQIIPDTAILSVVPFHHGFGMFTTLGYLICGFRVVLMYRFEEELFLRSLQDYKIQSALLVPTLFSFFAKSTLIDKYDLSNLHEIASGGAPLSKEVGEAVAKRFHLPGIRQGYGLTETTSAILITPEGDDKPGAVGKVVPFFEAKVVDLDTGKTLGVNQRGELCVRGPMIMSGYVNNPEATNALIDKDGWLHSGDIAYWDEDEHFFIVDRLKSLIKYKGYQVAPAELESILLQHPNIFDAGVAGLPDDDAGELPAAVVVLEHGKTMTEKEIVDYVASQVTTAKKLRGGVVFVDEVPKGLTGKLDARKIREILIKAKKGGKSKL
Focal adhesion kinase 1 (Homo sapiens), sequence (Q05397 whole entry, looked up): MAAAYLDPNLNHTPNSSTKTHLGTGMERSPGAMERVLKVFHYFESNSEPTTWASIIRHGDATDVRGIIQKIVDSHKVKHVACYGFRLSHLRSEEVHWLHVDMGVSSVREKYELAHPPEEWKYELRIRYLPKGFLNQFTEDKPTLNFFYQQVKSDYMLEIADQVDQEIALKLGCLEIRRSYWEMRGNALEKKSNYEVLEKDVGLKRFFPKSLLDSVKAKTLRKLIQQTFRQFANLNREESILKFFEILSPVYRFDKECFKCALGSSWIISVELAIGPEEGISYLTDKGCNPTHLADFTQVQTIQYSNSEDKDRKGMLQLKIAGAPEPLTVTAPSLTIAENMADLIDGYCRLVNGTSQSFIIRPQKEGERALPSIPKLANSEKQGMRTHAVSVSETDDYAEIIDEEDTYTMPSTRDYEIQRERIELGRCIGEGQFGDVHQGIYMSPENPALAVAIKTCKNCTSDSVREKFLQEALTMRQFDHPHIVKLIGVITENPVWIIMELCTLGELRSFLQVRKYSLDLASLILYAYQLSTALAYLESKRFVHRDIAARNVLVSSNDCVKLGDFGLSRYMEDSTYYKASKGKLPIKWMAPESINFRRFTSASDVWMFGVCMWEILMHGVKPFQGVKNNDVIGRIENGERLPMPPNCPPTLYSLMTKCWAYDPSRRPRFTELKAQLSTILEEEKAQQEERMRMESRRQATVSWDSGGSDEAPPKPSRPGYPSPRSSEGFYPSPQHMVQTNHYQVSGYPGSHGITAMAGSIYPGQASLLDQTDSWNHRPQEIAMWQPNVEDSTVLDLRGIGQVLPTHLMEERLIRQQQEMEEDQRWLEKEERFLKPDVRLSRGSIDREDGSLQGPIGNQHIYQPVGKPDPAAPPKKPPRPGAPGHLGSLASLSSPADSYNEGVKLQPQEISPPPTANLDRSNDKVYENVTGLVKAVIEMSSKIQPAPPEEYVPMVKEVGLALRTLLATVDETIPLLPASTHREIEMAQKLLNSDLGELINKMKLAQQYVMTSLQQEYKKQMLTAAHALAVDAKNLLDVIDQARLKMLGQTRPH

Row | Structure (SMILES) | composite z-score [1] | composite z-score [2] | composite z-score [3] | composite z-score [4] | composite z-score [5] | composite z-score [6] | z-score [7] | composite z-score (Lefty1) | composite z-score [8] | z-score [9] | composite z-score [10] | z-score [11] | z-score [12] | z-score [13] | z-score [14] | composite z-score [15] | composite z-score [16] | composite z-score (Torsin-1A (Homo sapiens) [17]) | composite z-score (Torsin-1A (Homo sapiens) [18]) | composite z-score [19]
1 | COC(=O)[C@H](Cc1ccccc1)N1CC(/C=C/C2CC2)=C[C@@H]1[C@@H](O)Cc1ccccc1 | 0.303 | 1.14 | 0.28 | 0.971 | 0.958 | 0.418 | 0.33 | 1.26 | 0.982 | -0.186 (inactive) | 0.624 | -1.63 (inactive) | -1.18 (inactive) | 3.31 (inactive) | 5.89 (inactive) | 0.756 | 0.0471 | 0.957 | -0.038 | 1.81
2 | CC(CO)N1C(=O)[C@@H]2C3C(=O)OCCC/C=C\[C@H]3OC23C=CCN(Cn2nnc4ccccc42)C(=O)[C@@H]13 (stereo not given in full) | 3.15 | -0.589 | -0.923 | -0.326 | -0.171 | -0.614 | 0.918 | -0.13 | -0.276 | 0.196 (inactive) | -0.275 | 0.39 (inactive) | -1.36 (inactive) | -0.358 (inactive) | -0.691 (inactive) | -0.521 | -0.024 | -1.02 | -0.296 | 0.276
3 | CN(C)C(=O)[C@@]1(Cc2ccccc2N=[N+]=[N-])COC(c2ccc(OCCCO)cc2)=N1 | 0.869 | 1.22 | 0.947 | 1 | 1.32 | 1.76 | 1.76 | -0.349 | 0.51 | -3.71 (inactive) | 0.932 | -2.68 (inactive) | 0.618 (inactive) | 0.942 (inactive) | 0.646 (inactive) | 0.726 | -0.0171 | 0.425 | 0.837 | -0.215
4 | COc1ccc([Si](C)(C)[C@H]2[C@H](CCO)O[C@@]3(C(=O)N(Cc4cccc(N5CCCCC5=O)c4)c4ccccc43)[C@@H]2C)cc1 | 1.16 | 1.15 | 0.362 | 0.848 | 1.26 | 0.403 | 0.589 | 1.06 | 0.418 | -1.34 (inactive) | 0.416 | -7.87 (inactive) | -1.05 (inactive) | 2.39 (inactive) | -1.82 (inactive) | 0.569 | -0.116 | -0.0387 | 0.299 | 1.5
5 | CC(C)C(=C=CC[C@@H](O)c1ccccc1OCCO)C[C@@H](O)COCc1ccccc1 | -0.0424 | 0.42 | -0.0011 | 0.807 | 1.28 | 1.45 | 1.88 | 0.435 | 0.288 | -2.5 (inactive) | 0.679 | -5.62 (inactive) | 0.173 (inactive) | 18.5 (active) | -0.762 (inactive) | 0.235 | 0.15 | 0.636 | 1.1 | 1.98
6 | [N-]=[N+]=NCc1ccccc1C[C@@]1(C(N)=O)N=C(c2ccc(OCCCO)cc2)O[C@@H]1c1ccccc1CN=[N+]=[N-] | 1.13 | 1.22 | 0.0375 | 0.761 | 0.591 | 0.653 | 1.45 | -0.242 | 0.756 | -1.11 (inactive) | 0.592 | -2.14 (inactive) | 0.0387 (inactive) | 0.0451 (inactive) | 0.161 (inactive) | 1.13 | -0.0418 | 0.549 | 0.335 | -0.302
7 | COc1ccc(C(O)C2C=CC3C(=O)N(C)C(=O)C3N2N2CCCCC2)cc1 (stereo not given) | 2.56 | 1.23 | 0.656 | 0.96 | 0.299 | -0.19 | 0.406 | -0.523 | 1.29 | -1.08 (inactive) | 0.345 | 0.758 (inactive) | -0.3 (inactive) | 0.639 (inactive) | 0.104 (inactive) | 1.54 | 0.158 | 0.718 | 0.849 | -0.381
8 | COC(=O)Cn1c(C(=O)N2CCCC2)cc2c1C[C@H]1CN(C(=O)c3ccccc3)[C@@](Cc3ccc(F)cc3)(C(=O)OC)[C@@H]21 | 0.712 | -0.25 | 0.386 | -0.288 | 0.237 | -0.438 | 1.39 | -0.3 | 0.647 | 1.22 (inactive) | -0.164 | -1.83 (inactive) | -0.288 (inactive) | -0.182 (inactive) | 0.105 (inactive) | 1.59 | -0.123 | 0.895 | -0.137 | -0.271
9 | C#CCNC(=O)[C@H](Cc1ccccc1)NC(=O)[C@@H](N=[N+]=[N-])C(C)C | 0.141 | 0.873 | 0.146 | 0.694 | 0.127 | 0.524 | 0.332 | 0.343 | 0.349 | -0.66 (inactive) | 0.0696 | -0.0943 (inactive) | 0.0632 (inactive) | 0.0918 (inactive) | -0.462 (inactive) | -0.0247 | -0.025 | 0.0696 | 0.892 | 0.539
10 | CN1C(=O)C2C=CC(C(O)C3CCCCC3)N(N3CCCCC3)C2C1=O (stereo not given) | 1.18 | 1.26 | 0.542 | 0.957 | 1.31 | 0.182 | 1.25 | 0.766 | 0.774 | 0.49 (inactive) | 0.341 | 0.505 (inactive) | -0.416 (inactive) | -0.326 (inactive) | 0.158 (inactive) | 0.842 | 0.268 | 0.221 | 0.579 | 0.875
